Assay results from PubChem BioAssay (NCATS).
Records with an inconclusive call do not appear. Calls of active or inactive are those of the source. Calls follow the shape of the dose curve; as a rule, active = well fitted inhibition curve with a large enough effect; inconclusive = small, poorly fitted or top-dose-only effect; inactive = flat fitted curve, though single readings scatter.

Tests used:
Assay in all cases: qHTS profiling for inhibitors of Plasmodium falciparum proliferation (AID 504749); also: nearly all actives have a fitted effect of over 60% in size
Settings in all cases: P. falciparum in erythrocytes, SYBR Green DNA, 72 h; series mostly up to 12.8 µM
AA1029 = tested on: AA1029
Summary of the method: (§1)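 SYBR Green fluorescence (ex 485 nm, em 535 nm) reports parasite DNA after 72 h compound exposure of infected red cells at 0.3% parasitemia, 2.5% hematocrit; signal normalized to 0.29 uM artemisinin and vehicle wells.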

AS120 = tested on: AS120
Summary of the method: as §1

ATS95 = tested on: ATS95
Summary of the method: as §1

C2A = tested on: C2A
Summary of the method: as §1

CP185 = tested on: CP185
Summary of the method: as §1

CP191 = tested on: CP191
Summary of the method: as §1

CP203 = tested on: CP203
Summary of the method: as §1

CP215 = tested on: CP215
Summary of the method: as §1

CP217 = tested on: CP217
Summary of the method: as §1

CP247 = tested on: CP247
Summary of the method: as §1

CP252 = tested on: CP252
Summary of the method: as §1

CP265 = tested on: CP265
Summary of the method: as §1

CP297 = tested on: CP297
Summary of the method: as §1

ECU = tested on: ECU
Summary of the method: as §1

N140 = tested on: N140
Summary of the method: as §1

P93_24 = tested on: P93_24
Summary of the method: as §1

PC15 = tested on: PC15
Summary of the method: as §1

TAB113 = tested on: TAB113
Summary of the method: as §1

W2 = tested on: W2
Summary of the method: as §1

GB4 = tested on: GB4
Summary of the method: as §1

Measured: Potency

CC(=O)N[C@@H]1C(O)OC(CO)C(O)C1O (stereo not given in full)
inactive: AA1029 | AS120 | ATS95 | C2A | CP185 | CP191 | CP203 | CP215 | CP217 | CP247 | CP252 | CP265 | CP297 | ECU | N140 | P93_24 | PC15 | TAB113 | W2

COc1ccc(-c2cc(=O)c3c(O)cc(O[C@H]4OC(COC5OC(C)C(O)C(O)[C@H]5O)C(O)C(O)C4O)cc3o2)cc1O (stereo not given in full)
inactive: AA1029 | AS120 | ATS95 | C2A | CP185 | CP191 | CP203 | CP215 | CP217 | CP247 | CP252 | CP265 | CP297 | ECU | GB4 | N140 | P93_24 | PC15 | TAB113

NCC1CCC(N)C(O[C@@H]2C(O)[C@H](O[C@H]3OC(CO)C(O)C(N)C3O)[C@@H](N)C[C@H]2N)O1 (stereo not given in full)
inactive: AA1029 | AS120 | ATS95 | C2A | CP185 | CP191 | CP203 | CP215 | CP217 | CP247 | CP252 | CP265 | CP297 | ECU | GB4 | N140 | P93_24 | PC15 | TAB113

CC(C)=CCC[C@](C)(O)C1CC=C(C)CC1 (stereo not given in full)
inactive: AA1029 | AS120 | ATS95 | C2A | CP185 | CP191 | CP203 | CP215 | CP217 | CP247 | CP252 | CP265 | CP297 | ECU | GB4 | N140 | P93_24 | PC15 | TAB113 | W2

C[C@]12C=CC(=O)C=C1CCC1C2C(O)C[C@]2(C)C1CC[C@]2(O)C(=O)CO (stereo not given in full)
inactive: AA1029 | AS120 | ATS95 | C2A | CP185 | CP191 | CP203 | CP215 | CP217 | CP247 | CP252 | CP265 | CP297 | ECU | GB4 | N140 | P93_24 | PC15 | TAB113 | W2

CC(=O)O[C@@]1(C(C)=O)CCC2C3CC(C)C4=CC(=O)CC[C@@]4(C)C3CC[C@]21C (stereo not given in full)
inactive: CP203 | CP215 | CP297 | GB4 | W2

CCC(C)C(=O)OC1CC(O)C=C2C=CC(C)C(CCC(O)CC(O)CC(=O)O)C21 (stereo not given)
inactive: AA1029 | AS120 | ATS95 | C2A | CP185 | CP191 | CP203 | CP215 | CP217 | CP247 | CP252 | CP265 | CP297 | ECU | GB4 | N140 | P93_24 | PC15 | TAB113 | W2

CNC1C(OC2C(O[C@@H]3C(O)C(O)[C@@H](N=C(N)N)C(O)C3N=C(N)N)OC(C)[C@@]2(O)CO)OC(CO)C(O)C1O (stereo not given in full)
inactive: AA1029 | AS120 | ATS95 | C2A | CP185 | CP191 | CP215 | CP217 | CP247 | CP252 | CP265 | ECU | GB4 | N140 | P93_24 | PC15 | TAB113 | W2
